Data taken from PubChem BioAssay (Tox21).
Values joined by “and” are separate entries in the source; they are usually repeats but may differ in a detail not shown here. Equal values may be shown once. Records with an inconclusive call do not appear. Active and inactive are the calls of the source. Unless noted, calls come from the whole dose curve; as a rule, active = well fitted curve in the direction sought with a large enough effect in the repeat runs; inconclusive = weak or mixed curves; inactive = no such curve, though single readings can be large; an effect the other way counts as inactive or inconclusive.

Experiments:
[1] = qHTS assay to identify small molecule agonists of the peroxisome proliferator-activated receptor delta (PPARd) signaling pathway - cell viability counter screen (AID 743211); note: nearly all actives have a fitted effect of over 55% in size
Procedure, shortened: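 PPARd-bla HEK293H cells (3000/well) were pre-incubated 5 h at 37 C, then exposed to compound for 17 h at 37 C. After 2 h with LiveBLAzer substrate, CellTiter-Glo was added to the same wells; luminescence read after 30 min at room temperature.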

[2] = target: Peroxisome proliferator-activated receptor delta (Homo sapiens) (UniProt Q03181); assay: qHTS assay to identify small molecule agonists of the peroxisome proliferator-activated receptor delta (PPARd) signaling pathway (AID 743212; calls by dose curve)
Peroxisome proliferator-activated receptor delta (Homo sapiens), sequence (Q03181 whole entry, looked up): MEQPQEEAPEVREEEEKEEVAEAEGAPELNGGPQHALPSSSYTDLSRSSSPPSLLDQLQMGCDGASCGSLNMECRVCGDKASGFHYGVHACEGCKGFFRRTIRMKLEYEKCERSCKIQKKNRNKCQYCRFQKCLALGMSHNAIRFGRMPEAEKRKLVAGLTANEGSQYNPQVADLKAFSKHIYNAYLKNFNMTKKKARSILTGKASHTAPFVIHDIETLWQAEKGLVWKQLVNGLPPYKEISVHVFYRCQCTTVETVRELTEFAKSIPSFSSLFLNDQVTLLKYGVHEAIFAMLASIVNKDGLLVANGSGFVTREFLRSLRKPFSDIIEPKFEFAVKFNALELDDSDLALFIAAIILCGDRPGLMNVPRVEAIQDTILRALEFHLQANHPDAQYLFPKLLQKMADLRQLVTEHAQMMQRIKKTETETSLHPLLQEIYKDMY
Procedure, shortened: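 Read-out: beta-lactamase FRET fluorescence after 2 h room-temperature incubation with LiveBLAzer B/G substrate. Cells were HEK293H carrying a UAS-bla reporter for PPARd, treated at 37 C with DMSO-dissolved compounds.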

[3] = qHTS assay to identify small molecule antagonists of the peroxisome proliferator-activated receptor delta (PPARd) signaling pathway - cell viability counter screen (AID 743213); note: nearly all actives have a fitted effect of over 50% in size
Procedure, shortened: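 PPARd-bla HEK293H cells were treated with compounds plus agonist L165041 (300 nM final) for 17 h at 37 C. Viability was then read in the same wells by CellTiter-Glo luminescence after 30 min at room temperature.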

[4] = target: Peroxisome proliferator-activated receptor delta (Homo sapiens) (UniProt Q03181); assay: qHTS assay to identify small molecule antagonists of the peroxisome proliferator-activated receptor delta (PPARd) signaling pathway (AID 743215; active = well fitted inhibition curve with a large enough effect in the signal ratio in the repeat runs, not every such curve was filed as active; the % refers to the signal ratio;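 note: cells stimulated with agonist L165041 at 300 nM final during compound exposure; series mostly up to about 62 µM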)
Procedure, shortened: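 Agonist L165041 (300 nM final) added with compound to PPARd-bla HEK293H UAS-bla reporter cells; 17 h incubation at 37 C. Read-out: LiveBLAzer FRET substrate, 2 h at room temperature, fluorescence intensity.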

[5] = qHTS assay to identify small molecule agonists of the farnesoid-X-receptor (FXR) signaling pathway - cell viability counter screen (AID 743218); note: nearly all actives have a fitted effect of over 45% in size
Procedure, shortened: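 Viability counter screen in the same wells: CellTiter-Glo luminescence, 30 min room-temperature incubation, measured after the beta-lactamase read. Cells were GeneBLAzer FXR-UAS-bla HEK 293T, compound-treated 16 h at 37C.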

[6] = qHTS assay to identify small molecule antagonists of the farnesoid-X-receptor (FXR) signaling pathway - cell viability counter screen (AID 743221; active = well fitted cell-killing curve with a large enough effect in the repeat runs, not every such curve was filed as active; note: nearly all actives have a fitted effect of over 50% in size)
Procedure, shortened: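 GeneBLAzer FXR-UAS-bla HEK 293T cells, compound plus chenodeoxycholic acid (50 uM final), 16 h at 37 C. CellTiter-Glo added to the same wells after the beta-lactamase read; luminescence read after 30 min at room temperature as viability.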

[7] = target: Vitamin D3 receptor (Homo sapiens) (UniProt P11473); assay: qHTS assay to identify small molecule agonists of the vitamin D receptor (VDR) signaling pathway (AID 743222; calls by dose curve)
Vitamin D3 receptor (Homo sapiens), sequence (P11473 whole entry, looked up): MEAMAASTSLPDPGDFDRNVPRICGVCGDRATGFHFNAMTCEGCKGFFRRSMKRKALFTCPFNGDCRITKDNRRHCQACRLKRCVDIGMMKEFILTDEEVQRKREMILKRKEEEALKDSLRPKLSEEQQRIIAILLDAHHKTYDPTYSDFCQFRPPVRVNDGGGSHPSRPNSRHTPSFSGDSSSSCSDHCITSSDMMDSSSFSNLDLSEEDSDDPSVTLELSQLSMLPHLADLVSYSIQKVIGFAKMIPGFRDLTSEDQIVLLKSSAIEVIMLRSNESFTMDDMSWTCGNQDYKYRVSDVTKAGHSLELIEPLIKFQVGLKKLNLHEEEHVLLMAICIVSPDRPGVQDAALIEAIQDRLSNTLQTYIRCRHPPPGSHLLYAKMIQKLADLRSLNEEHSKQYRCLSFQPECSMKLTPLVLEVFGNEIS
Procedure, shortened: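 Agonist mode, beta-lactamase reporter: fluorescence from LiveBLAzer B/G FRET substrate (2 h, room temperature) read after 16 h compound treatment at 37 C of VDR-bla cells, which were pre-incubated 4 h after seeding.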

[8] = target: Vitamin D3 receptor (Homo sapiens) (UniProt P11473); assay: qHTS assay to identify small molecule antagonists of the vitamin D receptor (VDR) signaling pathway (AID 743223; active = well fitted inhibition curve with a large enough effect in the signal ratio in the repeat runs, not every such curve was filed as active; the % refers to the signal ratio)
Procedure, shortened: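 VDR-bla cells were treated with compound plus 3 nM final 1alpha,25-dihydroxyvitamin D3 for 16 h at 37C. Beta-lactamase reporter read by B/G FRET substrate fluorescence after 2 h at room temperature. qHTS format.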

[9] = qHTS assay to identify small molecule agonists of the vitamin D receptor (VDR) signaling pathway - cell viability counter screen (AID 743224); note: series mostly up to about 63 µM; nearly all actives have a fitted effect of over 50% in size
Procedure, shortened: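 Counter screen run in the same wells as the VDR-bla reporter assay: CellTiter-Glo luminescence, 30 min at room temperature, after 16 h compound treatment at 37C of cells pre-plated for 4 h.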

[10] = qHTS assay to identify small molecule antagonists of the vitamin D receptor (VDR) signaling pathway - cell viability counter screen (AID 743225); note: nearly all actives have a fitted effect of over 50% in size
Procedure, shortened: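 VDR-UAS-bla HEK 293T cells were plated and incubated 4 h at 37C, then dosed with compound plus 3 nM (final) 1-alpha,25-dihydroxyvitamin D3 for 16 h. After the 2 h beta-lactamase read, viability in the same wells was read as CellTiter-Glo luminescence after 30 min at room temperature.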

[11] = qHTS assay to identify small molecule agonists of the NFkB signaling pathway (AID 1159509; active = well fitted curve in the direction sought with a large enough effect in the signal ratio in the repeat runs, not every such curve was filed as active; the % refers to the signal ratio; note: series mostly up to about 61 µM)
Procedure, shortened: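 Beta-lactamase reporter assay run in quantitative high-throughput format on an NF-kB-responsive ME-180 line, with 5 hr compound treatment and a FRET-based blue/green fluorescence readout.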

[12] = qHTS assay to identify small molecule agonists of the NFkB signaling pathway - cell viability counter screen (AID 1159515; calls by dose curve; note: series mostly up to about 61 µM; nearly all actives have a fitted effect of over 55% in size)
Procedure, shortened: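 Read by CellTiter-Glo luminescence (30 min, room temperature) in the wells also used for the beta-lactamase FRET read. ME-180 NFkB-bla cells at 2,000 per well were plated overnight, then exposed to compound for 5 hr at 37 C.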

[13] = qHTS assay to identify small molecule agonists of the endoplasmic reticulum stress response signaling pathway (AID 1159516; active = well fitted activation curve with a large enough effect in the signal ratio in the repeat runs, not every such curve was filed as active; the % refers to the signal ratio)
Procedure, shortened: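 Ratiometric FRET readout (405 nm excitation; 460 and 530 nm emission) of a beta-lactamase gene driven by the ER stress response element, after 2 hr substrate loading. HeLa ESRE-bla cells were seeded overnight and treated with compounds for only 5 hr at 37 C.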

[14] = qHTS assay to identify small molecule antagonists of the retinoid-related orphan receptor gamma (ROR-gamma) signaling pathway - cell viability counter screen (AID 1159520); note: nearly all actives have a fitted effect of over 50% in size; note: potency is the fitted concentration of half-maximal effect
Procedure, shortened: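 Tet-on ROR gamma CHO cells were given compounds for 2 hr, then doxycycline hyclate at 1 uM final, and incubated 16 hr at 37 C. Viability was measured as ATP content by CellTiter-Glo luminescence.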

[15] = target: Nuclear receptor ROR-gamma (Homo sapiens) (UniProt P51449); assay: qHTS assay to identify small molecule antagonists of the retinoid-related orphan receptor gamma (ROR-gamma) signaling pathway (AID 1159521; note: nearly all actives have a fitted effect of over 50% in size; note: potency is the fitted concentration of half-maximal effect)
Procedure, shortened: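 Tet-on ROR-gamma CHO cells with ROR response element-luciferase reporter; compounds added 2 hr before 1 uM doxycycline induction, then 16 hr at 37 C. Antagonism scored as decreased ONE-Glo luminescence.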

[16] = qHTS assay to identify small molecule agonists of the AP-1 signaling pathway - cell viability counter screen (AID 1159525; calls by dose curve; note: nearly all actives have a fitted effect of over 55% in size)
Procedure, shortened: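 Same-well cytotoxicity counter screen of the Tox21 10K library in ME-180 cells. The readout is ATP-dependent luminescence after 5 h compound treatment. Data are normalised to DMSO and tetra n-octyl ammonium bromide controls.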

[17] = qHTS assay to identify small molecule agonists of the AP-1 signaling pathway (AID 1159526; calls by dose curve)
[18] = target: Bile acid receptor (Homo sapiens) (UniProt Q96RI1); assay: qHTS assay to identify small molecule antagonists of the farnesoid-X-receptor (FXR) signaling pathway (AID 743217; active = well fitted inhibition curve with a large enough effect in the signal ratio in the repeat runs, not every such curve was filed as active; the % refers to the signal ratio)
Bile acid receptor (Homo sapiens), sequence (Q96RI1 whole entry, looked up): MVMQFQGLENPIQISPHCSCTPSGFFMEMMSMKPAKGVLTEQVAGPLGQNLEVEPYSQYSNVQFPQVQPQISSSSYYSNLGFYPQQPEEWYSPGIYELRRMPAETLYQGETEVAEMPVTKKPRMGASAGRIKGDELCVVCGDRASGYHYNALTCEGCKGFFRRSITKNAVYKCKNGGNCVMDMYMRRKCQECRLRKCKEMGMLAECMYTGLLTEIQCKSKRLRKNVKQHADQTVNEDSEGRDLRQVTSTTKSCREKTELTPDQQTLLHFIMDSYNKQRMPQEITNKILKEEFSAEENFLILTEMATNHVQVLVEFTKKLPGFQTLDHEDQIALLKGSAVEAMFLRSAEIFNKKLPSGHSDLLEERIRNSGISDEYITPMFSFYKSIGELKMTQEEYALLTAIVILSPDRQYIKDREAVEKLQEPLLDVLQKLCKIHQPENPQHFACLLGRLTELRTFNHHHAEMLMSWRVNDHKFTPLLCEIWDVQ
Procedure, shortened: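 Antagonist mode: chenodeoxycholic acid at 50 uM final stimulates a UAS-driven beta-lactamase reporter in HEK 293T FXR-bla cells during 16 h, 37C compound exposure. Read-out is FRET substrate fluorescence after 2 h at room temperature.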

[19] = target: Bile acid receptor (Homo sapiens) (UniProt Q96RI1); assay: qHTS assay to identify small molecule agonists of the farnesoid-X-receptor (FXR) signaling pathway (AID 743220; active = well fitted activation curve with a large enough effect in the signal ratio in the repeat runs, not every such curve was filed as active; the % refers to the signal ratio)
Procedure, shortened: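 FXR-UAS-bla HEK 293T cells carrying a UAS-driven beta-lactamase reporter were plated for 5 h at 37C/5% CO2, then exposed to DMSO-dissolved Tox21 10K compounds for 16 h at 37C. A LiveBLAzer B/G FRET substrate was loaded for 2 h at room temperature before fluorescence reading.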

[20] = qHTS assay to identify small molecule agonists of the endoplasmic reticulum stress response signaling pathway - cell viability counter screen (AID 1159517; calls by dose curve)
Procedure, shortened: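 Steps: seed 1,500 ESRE-bla HeLa cells per well; incubate overnight at 37 C, 5% CO2; add compounds in DMSO for 5 hr; run FRET substrate 2 hr RT; add CellTiter-Glo, wait 30 min, read luminescence.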

Measured: Potency

CCNc1nc(NC(C)C)nc(SC)n1
inactive: [1] | [2] | [3] | [4] | [5] | [6] | [7] | [8] | [9] | [10] | [11] | [12] | [13] | [14] | [15] | [16] | [17]

CC(C)C1(C)N=C(c2nc3ccccc3cc2C(=O)O)NC1=O (stereo not given)
inactive: [1] | [2] | [3] | [4] | [18] | [5] | [19] | [6] | [7] | [8] | [9] | [10] | [11] | [12] | [14] | [15] | [16] | [17]

OCCN(CCO)CCO
inactive: [1] | [3] | [5] | [6] | [9] | [10] | [11] | [12] | [20] | [14] | [16] | [17]

CCCCN(CCCC)SN(C)C(=O)Oc1cccc2c1OC(C)(C)C2
active: [14] 62.1 µM | [15] 22 µM and 30.6 µM
inactive: [1] | [2] | [3] | [4] | [5] | [6] | [7] | [8] | [9] | [10] | [11] | [12] | [20] | [16] | [17]

C#CC(C)(C)NC(=O)c1cc(Cl)cc(Cl)c1
inactive: [1] | [2] | [3] | [4] | [5] | [6] | [7] | [8] | [9] | [10] | [11] | [12] | [14] | [15] | [16] | [17]

Nc1ccc(Cc2ccc(N)cc2)cc1
inactive: [1] | [2] | [3] | [4] | [18] | [5] | [19] | [6] | [7] | [8] | [10] | [11] | [12] | [14] | [15] | [16] | [17]

Cc1ccc(N)cc1Cl
inactive: [1] | [3] | [5] | [6] | [7] | [8] | [10] | [11] | [12] | [20] | [14] | [15] | [16] | [17]

COC(=O)NS(=O)(=O)c1ccc(N)cc1
inactive: [1] | [2] | [3] | [4] | [5] | [6] | [7] | [8] | [9] | [10] | [11] | [12] | [14] | [15] | [16] | [17]

CCOP(=S)(OCC)Oc1cnc2ccccc2n1
inactive: [1] | [2] | [4] | [18] | [5] | [19] | [6] | [9] | [10] | [11] | [12] | [20] | [16] | [17]

Cc1[nH]c(=O)n(C(C)(C)C)c(=O)c1Cl
inactive: [1] | [3] | [18] | [5] | [19] | [6] | [10] | [11] | [12] | [14] | [15] | [16] | [17]

CCNc1nc(NC(C)(C)C)nc(SC)n1
inactive: [1] | [2] | [3] | [4] | [18] | [5] | [19] | [6] | [7] | [8] | [9] | [10] | [11] | [12] | [14] | [16] | [17]

COCCl
inactive: [1] | [2] | [3] | [4] | [18] | [5] | [19] | [6] | [7] | [8] | [10] | [11] | [12] | [14] | [15] | [16] | [17]

CN(C)N=O
inactive: [1] | [3] | [18] | [5] | [19] | [6] | [7] | [8] | [9] | [10] | [11] | [12] | [20] | [15] | [16] | [17]

CC(C#N)CCC#N (stereo not given)
inactive: [1] | [2] | [3] | [4] | [5] | [6] | [7] | [8] | [9] | [10] | [11] | [12] | [20] | [15] | [16] | [17]

CCCN(CCC)c1c([N+](=O)[O-])cc(C(F)(F)F)cc1[N+](=O)[O-]
inactive: [1] | [2] | [3] | [4] | [18] | [5] | [19] | [6] | [7] | [8] | [10] | [11] | [12] | [14] | [15] | [16] | [17]

CCCCOC(=O)c1ccccc1C(=O)OCCCC
inactive: [1] | [3] | [5] | [6] | [7] | [8] | [10] | [11] | [12] | [20] | [14] | [15] | [16]

NCC(O)c1ccc(O)cc1 (stereo not given)
inactive: [1] | [3] | [5] | [6] | [7] | [8] | [10] | [11] | [12] | [15] | [16] | [17]

Nc1ccccc1C(=O)O
inactive: [1] | [3] | [18] | [5] | [19] | [6] | [7] | [8] | [9] | [10] | [11] | [12] | [20] | [14] | [16] | [17]

Cc1cc(-c2cc(C)c(N)c(C)c2)cc(C)c1N
inactive: [1] | [2] | [3] | [4] | [5] | [6] | [7] | [8] | [9] | [10] | [11] | [12] | [20] | [14] | [15] | [16] | [17]
